# The panel holds about 83,000 compounds, 20% with a hit somewhere; the sample as a whole holds those more often.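 The endpoint reported here, percent growth, reads 100 for growth as untreated, 0 for no net growth and -100 for all cells dead.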 Values without a mark were called inactive. The source made the active and inactive calls. The calls were made as follows: active = growth percent below 10; inactive = the rest.
# Key:
# Experiment in all cases: NCI-60 one-dose screen, 48 h (100 = growth as untreated, 0 = no growth, -100 = all killed)
# Conditions in all cases: 10 µM unless noted
# T-47D breast = system: T-47D breast
# BT-549 breast = system: BT-549 breast
# MDA-MB-435 melanoma = system: MDA-MB-435 melanoma
# SW-620 colon = system: SW-620 colon
# MCF7 breast = system: MCF7 breast
# HCT-116 colon = system: HCT-116 colon
# HCC-2998 colon = system: HCC-2998 colon
# KM12 colon = system: KM12 colon
SMILES,growth (T-47D breast),growth (BT-549 breast),growth (MDA-MB-435 melanoma),growth (SW-620 colon),growth (MCF7 breast),growth (HCT-116 colon),growth (HCC-2998 colon),growth (KM12 colon)
CCOC(=O)c1nnn(-c2ccccc2)c1C1=CN(C)CCC1,93.3%,99.4%,105%,101%,92.9%,87.7%,95.9%,99.9%
CCCCCOC(=O)c1cccc(NC(=O)CN(CC)CC)c1,91.9%,72.6%,101%,105%,103%,74.9%,98.9%,104%
N#Cc1c(N)n2c(nc1=Nc1ccc([N+](=O)[O-])cc1)sc1cc(Cl)ccc12,78.2%,116%,97.9%,96.4%,77.6%,94.3%,144%,97.2%
CCn1c(Sc2nnc(NC(C)=O)s2)nc2c1c(=O)n(C)c(=O)n2C,93%,92.8%,98.1%,96.1%,94.8%,97%,92%,106%
O=C1Nc2ccccc2/C1=N/N=C/c1ccsc1,87%,112%,105%,97.8%,49.5%,103%,108%,102%
NC(N)=N/N=C/c1ccc(Br)cc1,-26.9% (active),92.3%,-33.1% (active),16.8%,4.98% (active),-26.3% (active),56.7%,18.3%
C=C1C(=O)O[C@H]2[C@H]1CC/C(COC(=O)/C=C\C(=O)NCc1ccc(Cn3c(=O)sn(CCCI)c3=O)cc1)=C\CC[C@@]1(C)O[C@@H]21,-48.3% (active),-56.2% (active),-83.8% (active),-76.3% (active),-53.5% (active),-48.8% (active),-77.8% (active),-77% (active)
COc1cc2c(cc1OC)-c1ccc3cc4c(cc3c1N(CCCN1CCCCC1)C2)OCO4,59.2%,40.7%,69.6%,38%,46.3%,24.6%,80.9%,48.5%
CCCN1CCN(c2ccc3nc(-c4ccc5nc(-c6cc(OC)c(OC)c(OC)c6)[nH]c5c4)[nH]c3c2)CC1,65.9%,83.2%,55.1%,75.7%,23.8%,55.1%,94.2%,77%
Cc1ccccc1NC(=O)CN(C)C,95.6%,106%,108%,108%,97.4%,101%,116%,107%
CC(=[N-])N1CCC[C@@H](Nc2c3ccccc3nc3ccccc23)C1.[Cl][Pt].[NH-]CCC[NH-],14.8%,79%,81.9%,20.5%,10.6%,14.9%,49.7%,49%
CC(=O)Nc1nccs1,97.7%,112%,106%,92.5%,91.2%,101%,102%,96%
COc1ccc(OC)c(/C=C2\COc3ccc(O)c(O)c3C2=O)c1,25.2%,39%,12.1%,9.79% (active),14.9%,3.33% (active),53.9%,16.4%
O=C(NC1CCOCC1)c1ccc2c(c1)CN(c1ncc(Cc3cccc(-n4cccn4)c3)s1)CC2,38.9%,31.1%,76.3%,107%,56.9%,47.6%,77%,84.9%
Cn1ccc(Cc2cnc(N)s2)n1,101%,102%,101%,98.9%,101%,108%,100%,103%
COc1ccc(/C=C2\COc3ccc(O)cc3C2=O)c(OC)c1,56.4%,57.8%,-30% (active),54.9%,54.7%,61.9%,89.2%,24.8%

SMILES,growth (T-47D breast),growth (BT-549 breast),growth (MDA-MB-435 melanoma),growth (SW-620 colon),growth (MCF7 breast),growth (HCT-116 colon),growth (HCC-2998 colon),growth (KM12 colon)
COc1ccc(-c2nc3sccn3c2/C=C/C(=O)c2c[nH]c3ccccc23)cc1,56.1%,59.1%,88.9%,100%,69.8%,69.5%,67.4%,76.8%
COc1ccc(-c2cc(-c3cc(OC)ccc3OC)[nH]c(=O)c2C#N)cc1,63.8%,48.7%,1.49% (active),26.7%,59.5%,29.9%,75.9%,51.4%
CN1CCN(CCCOc2ccc3nc(Nc4cc(Cl)cc(Cl)c4)ccc3c2)CC1,-68.6% (active),-43.2% (active),-87.1% (active),-82.1% (active),-89.2% (active),-78.2% (active),-89.2% (active),-88.7% (active)
COC(=O)CNC(=O)C(=O)c1c(O)c(O)c(C(C)C)c2cc(C)c(-c3c(C)cc4c(C(C)C)c(O)c(O)c(C(=O)C(=O)NCC(=O)OC)c4c3O)c(O)c12,16%,30.2%,55.1%,16%,18%,11%,33.8%,16.1%
CCNCCNc1cc(C2CCCC2)c(C#N)c2nc3ccccc3n12,13.8%,9.57% (active),11.2%,8.01% (active),29.6%,1.61% (active),32.7%,35%
CCOc1ccc(-c2nc3ccc(-c4nc5ccc(N6CCN(C)CC6)cc5[nH]4)cc3[nH]2)cc1OCC,15.2%,-29.5% (active),-2.53% (active),0.486% (active),7.04% (active),-3.06% (active),-15.9% (active),43%
COc1cc(/C=C2\C=C(c3ccccc3)N(CCc3ccccc3)C2=O)cc(OC)c1OC,56.9%,91.3%,89.5%,85.2%,70.9%,52.2%,102%,80.6%
CCN(CCO)CC(=O)c1cc(Cl)cc(Cl)c1Cl,84%,93.7%,105%,102%,98.9%,98.9%,98.2%,102%
CCCCCCCCN(CCCCCCCC)C(=N)c1ccnc2ccccc12,-62.9% (active),66.2%,-82.3% (active),-68.1% (active),-74.6% (active),-92.3% (active),-84.1% (active),-82.7% (active)
O=C1N(c2ccccc2)C(=S)N[C@]12[C@H](c1ccccc1)C1CCCN1[C@]21C(=O)NC2C=CC(Cl)=C[C@H]21 (stereo partly specified),79.6%,90.2%,112%,101%,99.1%,78.1%,103%,100%
CC(C)N(CCOC(=O)Nc1ccccc1Cl)C(C)C,107%,88.5%,113%,103%,104%,84.9%,102%,104%
COc1ccc(-c2cncnc2N)cc1OC,-95.7% (active),99.2%,104%,101%,103%,94.8%,103%,109%
CNCCNc1nc2ccccc2c2c(=O)c3cc(F)ccc3oc12,96.1%,69.9%,76.5%,33.6%,45.2%,27.2%,71.2%,41.8%
CCCCOc1nc2ccc(Cl)cc2cc1/C=C/C(=O)/C=C1/CC(c2cc3cc(Cl)ccc3nc2OCCCC)Nc2ccccc2N1 (stereo unspecified),83.5%,96.6%,104%,98.7%,74.2%,97.6%,91.5%,101%
O=C(CCl)N1c2cccc3cccc(c23)N(C(=O)CCl)C1c1cn(-c2ccccc2)nc1-c1cccc([N+](=O)[O-])c1,87.7%,98.5%,84.2%,35.4%,51.6%,37.3%,104%,101%
CSc1nc(N)c(CNC(C)c2ccccc2)c(=O)n1C (stereo unspecified),97.2%,96.1%,98.4%,107%,93.5%,92.2%,101%,106%
